TDP1 cell CPT = DT40-hTDP1 cell growth loss with CPT; Potency, µM (series often up to 46.2 µM), hits mostly inhibitors; chicken DT40 Tdp1-/-;hTDP1 cells + 20 nM CPT, ATP luminescence, 48 h; 420,000 tested, 12% active; AID 686979; also: nearly all actives have a fitted effect of over 55% in size
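Chicken DT40 Tdp1-/- cells complemented with human TDP1, 400 cells/well, exposed to compounds plus 20 nM camptothecin for at least 48 h at 37 C; viability read as ATP content by CellTiter-Glo luminescence.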
HT1080NT lethal = kills 2HG-producing HT-1080-NT fibrosarcoma cells. HT-1080-NT fibrosarcoma viability, CellTiter-Glo ATP luminescence, 48 h. Potency, µM (highest dose often 46.1 µM), usual class: cytotoxic. 360,000 tested, 1.6% active. AID 686970;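 also: NT is the 2HG producing partner of a matched IDH1 knockdown line; nearly all actives have a fitted effect of over 55% in size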
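Read-out is CellTiter-Glo luminescence after 10 minutes at room temperature, following 48 hours' compound treatment of HT-1080-NT cells (750 cells/well, RPMI, 5% FBS, 37 degrees C).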
IL-1B inflam inh = inhibitors of inflammasome signaling (IL-1 beta secretion) | AID 743279 | activity change, % at 57.5 µM | THP-1 LPS/ATP IL-1B secretion, AlphaLISA, 16 h; stronger effect = lower value | 360,000 tested, 4.7% active; in the data active = activity change below about -50%; inconclusive = mostly about -30% to -49%
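THP-1 cells pretreated 1 hr with compounds (up to 57.5 uM final), then stimulated with LPS (250 ng/mL final) plus ATP (1.25 mM final); secreted IL-1B measured by AlphaLISA after 16 hr, decreased signal indicating inhibition.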
TDP1 cell noCPT = qHTS for Inhibitors of human tyrosyl-DNA phosphodiesterase 1 (TDP1): qHTS in cells in absence of CPT; DT40 Tdp1-/- hTDP1 cells, no CPT, ATP luminescence, 48 h; Potency, µM (highest dose often 46.2 µM), usual class: inhibitors; 420,000 tested, 15% active; AID 686978, 2013; also: nearly all actives have a fitted effect of over 55% in size
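Readout: luminescence from CellTiter-Glo after 30 min in the dark at RT. Cells: DT40 Tdp1-/- with stable hTDP1, 400/well. Exposure: compounds alone, ≥48 hr, 37 °C.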
HT1080 IDH1KD tx = HT-1080 IDH1 knockdown cell toxicity (counter line) | HT-1080 IDH1 knockdown viability, ATP luminescence, 48 h | Potency, µM (doses to about 46.1 µM), hits mostly cytotoxic | 360,000 tested, 2% active
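Viability of IDH1-knockdown HT-1080 fibrosarcoma cells was assessed by CellTiter-Glo after 48 h at 37 °C with titrated compound; concentration-effect curves were classified by fit quality and response size.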
ALOX12 inh = blocks human arachidonate 12S-lipoxygenase; 580,000 tested, 1.1% active; AID 1671190; purified 12hLO, xylenol orange hydroperoxide absorbance; P18054; Potency, µM (doses to about 108 µM), hits mostly inhibitors
Target sequence (P18054 whole entry, looked up): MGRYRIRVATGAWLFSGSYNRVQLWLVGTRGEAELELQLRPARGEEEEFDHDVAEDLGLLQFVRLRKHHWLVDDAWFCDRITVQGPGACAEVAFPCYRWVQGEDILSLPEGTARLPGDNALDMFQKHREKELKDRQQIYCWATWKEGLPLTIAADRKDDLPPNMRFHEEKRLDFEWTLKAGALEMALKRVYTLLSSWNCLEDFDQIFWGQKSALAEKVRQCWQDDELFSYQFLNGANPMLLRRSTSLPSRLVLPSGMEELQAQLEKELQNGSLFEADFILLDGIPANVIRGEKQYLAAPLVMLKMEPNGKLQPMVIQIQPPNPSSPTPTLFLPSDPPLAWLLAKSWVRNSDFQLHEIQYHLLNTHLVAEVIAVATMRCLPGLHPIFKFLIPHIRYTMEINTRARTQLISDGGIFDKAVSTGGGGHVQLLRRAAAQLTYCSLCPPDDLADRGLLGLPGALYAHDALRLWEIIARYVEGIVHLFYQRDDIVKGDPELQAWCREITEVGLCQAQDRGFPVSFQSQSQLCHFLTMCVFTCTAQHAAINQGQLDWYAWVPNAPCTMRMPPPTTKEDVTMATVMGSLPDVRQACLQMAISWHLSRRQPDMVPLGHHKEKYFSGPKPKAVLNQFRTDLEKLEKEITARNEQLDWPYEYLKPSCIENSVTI
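Hydroperoxide product was detected by ferrous iron/xylenol orange as the 573 to 405 nm absorbance ratio. Arachidonic acid at 40 uM (final) was turned over for 30 min at room temperature by 150 nM human 12hLO, pH 7.0 Hepes buffer, after 15 min compound preincubation.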
A number is an active result; – = inactive; ? = inconclusive; · = no result given; [ ] = another dose, or the depositor's remark. Shown is part of a subset that was picked to be rich in hits. Unless noted, calls follow the shape of the dose curve; as a rule, active = well fitted curve in the direction sought with a large enough effect; inconclusive = small, poorly fitted or top-dose-only effect, or another doubt; inactive = no such curve, though single readings can be large; an effect the other way counts as inactive or inconclusive.

SMILES	TDP1 cell CPT	HT1080NT lethal	IL-1B inflam inh	TDP1 cell noCPT	HT1080 IDH1KD tx	ALOX12 inh
c1ccc(Cn2nnnc2C(c2ccncc2)N2CCOCC2)cc1 (stereo unspecified)	–	–	–	–	–	–
C[C@H](NC(=O)c1ccco1)C(=O)Nc1nc(-c2ccccn2)cs1	?	–	–	13µM	–	–
Cc1cc2c(n1-c1ccc(C(=O)NCc3ccc(OC(C)C)cc3)cc1)CCCC2	26µM	·	·	16µM	·	–
COc1cnc(-c2ccccn2)nc1NC(C)C	0.13µM	?	–	0.046µM	?	–
O=C(NCc1ccc2c(c1)OCO2)c1cccc([N+](=O)[O-])c1	–	–	–	–	–	–
CC(=O)Nc1cccc(C(=O)/C=C/c2ccco2)c1	?	–	-70.9	?	–	?
COc1cccc(CNC(=O)CSc2n[nH]c(-c3ccccc3Cl)n2)c1OC	–	·	·	–	·	–
CCC(=O)Nc1cc(C(=O)NCc2ccc(C)cc2)ccc1S(=O)(=O)c1ccc(C)cc1	?	·	·	?	·	–
O=S1(=O)c2ccc(Br)cc2OC[C@@H](c2ccccc2)N1Cc1cn(Cc2ccccc2)nn1	·	·	·	·	·	–
C=CCN1C=C2C(=O)C(C)(OC(=O)c3ccc(OC)cc3)C(=O)C(c3ccco3)=C2C=C1CCCC (stereo unspecified)	13µM	–	–	–	–	–
CCOc1ccc2oc(C(=O)N(C)CCc3ccc(OC)c(OC)c3)c(C)c2c1	21µM	–	–	?	–	–
Cn1c(=O)c2cc(NC(=S)NC3CC3)ccc2n1Cc1ccccc1	–	–	–	–	–	?
CCCOc1ccc(-c2c(C(=O)N/N=C/c3ccc(OCC)cc3)nnn2-c2nonc2N)cc1	–	–	–	–	–	–
COc1ccc(NC(=O)Cn2ccn3nc4c(c3c2=O)CCCCC4)cc1OC	·	·	·	·	·	–
O=C(CCNc1ccc(F)cc1)c1cccc([N+](=O)[O-])c1	16µM	?	–	23µM	?	–
O=C1CCSc2ccc(C(=O)NNC(=S)NCc3ccccc3)cc2N1	·	·	·	·	·	–
CCCCCCCN1CCC(=O)N([C@H](CO)CC(C)C)CC1	?	–	–	23µM	–	–
Cc1ccccc1CNC(=O)c1csc(-c2cccs2)n1	·	·	·	·	·	–
O=S(=O)(Nc1cccc(-c2ccc3nncn3n2)c1)c1cccc(F)c1	–	–	–	–	–	–
CCCC(=O)Nc1ccc(NC(=O)c2ccccc2F)cn1	–	–	-61.1	–	–	–
COc1ccc(NC(=S)/N=C(\N)Nc2nc(C)c3ccc(C)cc3n2)cc1	18µM	–	–	?	–	?
CCN(CC(=O)N1c2ccccc2OCC1c1ccccc1)Cc1nc2ccccc2c(=O)[nH]1 (stereo unspecified)	·	·	·	·	·	–
Cc1ccc2cc(CN(Cc3ccco3)C(=S)NCC3CCCO3)c(=O)[nH]c2c1 (stereo unspecified)	?	–	–	21µM	–	·
O=C(CCC1N=C2c3ccccc3N=C(SCc3ccc(Cl)cc3)N2C1=O)NCc1ccco1 (stereo unspecified)	?	–	?	?	–	–
COc1ccc(NC(=S)N(CCCN2CCC(C)CC2)Cc2cccs2)cc1Cl	25.9µM	?	?	18.4µM	?	–
SMILES	TDP1 cell CPT	HT1080NT lethal	IL-1B inflam inh	TDP1 cell noCPT	HT1080 IDH1KD tx	ALOX12 inh
CCOc1ccc(C(=O)Nc2ccccn2)c(OCC)c1	·	·	·	·	·	–
Cc1cccc(NC(=O)CSc2nc(=O)n(Cc3cccnc3)c3c2CCC3)c1	–	·	·	–	·	–
COc1ccc2c(c1)[C@@H](NC(=O)c1ccncc1)[C@H](C)[C@H]2c1ccccc1	·	·	·	·	·	–
CCCCNS(=O)(=O)c1ccc2nc(SCC(=O)Nc3ccccc3)[nH]c2c1	–	–	–	16.4µM	–	–
Cn1c(=O)n(CCc2ccccc2)c(=O)c2c1nc1n2CCCN1CCc1ccccc1	12µM	23µM	?	7.3µM	29µM	–
Cc1ccc2oc(-c3cccc(NC(=O)c4ccc(N5CCC(C)CC5)c([N+](=O)[O-])c4)c3)nc2c1	18µM	·	·	7.3µM	·	?
Cc1cc(Cl)c(S(=O)(=O)N2CCSCC2)cc1OCC(=O)NC1CCCCC1	16µM	?	-54	18µM	–	–
Cc1ccc(C(=O)NCCN2C3=NC[C@H](C(C)C)N3C[C@H]2Cc2ccc(O)cc2)cc1Br	5.2µM	–	–	10µM	–	–
COc1ccccc1-c1nc(N2CCOCC2)c2ccccc2n1	–	·	·	–	·	–
CCOC(=O)C1=CC[C@@H](c2ccccc2)N(S(=O)(=O)c2ccc(C)cc2)[C@H]1/C=C/c1ccccc1	13µM	–	–	9.2µM	–	–
O=C(c1cccc2cnccc12)N1CCC2(CC1)Nc1ccccc1NC2=O	·	·	·	·	·	–
Cc1ccc2nc(SCC(=O)Nc3ccc4c(c3)CCC4)[nH]c2c1	18.4µM	–	–	?	–	–
C=CCn1c(SCC(=O)N2CC(=O)Nc3ccccc32)nc2scc(-c3cccs3)c2c1=O	?	–	–	18µM	–	–
COc1ccc(CNCCCn2cnc(C(=O)Nc3ccc(C)c(C)c3)n2)cc1	?	–	–	16.4µM	–	?
COc1ccccc1-c1cnc2c(Nc3cccc(OC(F)(F)C(F)F)c3)nccn12	?	–	–	?	–	–
Cc1ccccc1C(C)NC(=O)c1cccnc1 (stereo unspecified)	·	·	·	·	·	–
CCOc1ccccc1NC(=O)c1c2c(nc3ccccc13)C(=O)N(C1CCCCC1)C2	6.5µM	·	·	5.8µM	·	–
Cc1ccccc1NC(=O)c1cc(S(=O)(=O)c2ccccc2)ccc1Cl	?	–	–	?	–	–
CNC(=O)[C@@H]1C[C@@H](n2cc(CN(C)C(=O)c3cc(F)ccc3Cl)nn2)CN1	·	·	·	·	·	–
O=c1n(-c2ccc(Cl)cc2)nc2n1CCN([S+](=O)([O-])c1cccc(C(F)(F)F)c1)C2	·	·	·	·	·	–[6.33 µM]
COc1ccccc1Cc1c(-c2cccc(Cl)c2)nc2ccc(Cl)cn12	23µM	?	–	18µM	?	?
CCN(Cc1ccncc1)C(=O)c1cc(COc2c(C)cccc2C)on1	12µM	–	?	?	–	–
CCOc1ccc(Oc2ncnc3c2cnn3-c2ccccc2)cc1	·	·	·	·	·	–
CCOc1ccccc1COC(=O)c1ccccc1C(=O)c1ccccc1	·	·	·	·	·	–

High-throughput results: PubChem, National Center for Advancing Translational Sciences (NCATS)
